Experimental data as given in PubChem BioAssay (NCATS).
Values joined by “and” are separate entries in the source; they are usually repeats but may differ in a detail not shown here. Equal values may be shown once. Inconclusive results are not listed. A number with no mark means an inactive call. Active and inactive are the calls of the source. Unless noted, the call rests on the fitted dose curve; in most records, active means well fitted curve in the direction sought with a large enough effect; inconclusive means small, poorly fitted or top-dose-only effect, or another doubt; inactive means no such curve, though single readings can be large; an effect the other way counts as inactive or inconclusive.

How the values were obtained:
[1] = biological target: Cellular tumor antigen p53 (Homo sapiens) (UniProt P04637); test: Primary qHTS for small molecule compounds that upregulate eGFP-tagged delta133p53alpha (in N-terminal) cells. (AID 2060322); settings: NCI-H358 eGFP-delta133p53alpha fluorescence, 24 h; activation: stronger effect = higher value;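 further: cells pre-induced with doxycycline then dosed without doxycycline; 0% = DMSO vehicle and 100% = reference activator; nearly all actives have a fitted effect of over 75% in size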
Outline: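 NCI-H358 cells pre-induced 24 h with 10 ng/ml doxycycline for eGFP-delta133p53alpha, plated dox-free and exposed 24 h at 37C to titrated compounds. Fixed, Hoechst-stained; gated GFP peak intensity by laser scanning cytometry, normalized to DMSO (0%) and 57.5 uM 5-azacytidine (100%).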

[2] = BET inhibitor-based combinations targeting novel dependencies in MECOM-rearranged (r) AML: SET-2 cell line (AID 2202231); settings: SET-2 AML cells viability, CellTiter-Glo luminescence, 48 h; viability: stronger effect = lower value, concentration not given here; further: nearly all actives have a fitted effect of over 35% in size; further: potency means the concentration at half of the fitted maximal effect;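 on viability: plate controls were DMSO treated cells for no effect and wells without cells for full effect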
Outline: (§1)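 Luminescent ATP readout (CellTiter-Glo) after 48 hr drug exposure gives viability. Curves span 11 concentrations and are normalized to DMSO and empty wells. Activity is reported as area under the curve and its Z-transform within each cell line.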

[3] = BET inhibitor-based combinations targeting novel dependencies in MECOM-rearranged (r) AML: OCI-AML3 cell line (AID 2202232); settings: CellTiter-Glo luminescence, 48 h; Potency: OCI-AML3 viability; series mostly up to 46 µM; further: potency means the concentration at half of the fitted maximal effect; nearly all actives have a fitted effect of over 35% in size
Outline: as §1

[4] = BET inhibitor-based combinations targeting novel dependencies in MECOM-rearranged (r) AML: HNT-34 cell line (AID 2202234); settings: HNT-34 AML viability, CellTiter-Glo luminescence, 48 h; series mostly up to 46 µM; further: potency means the concentration at half of the fitted maximal effect; nearly all actives have a fitted effect of over 35% in size
Outline: (§2)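 Luminescent ATP readout (CellTiter-Glo, 15 min at room temperature) after 48 hr drug exposure gave viability. Dose-response curves, normalized to DMSO and empty-well controls, were summarized as area under the curve and its mean-centred Z-score.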

[5] = BET inhibitor-based combinations targeting novel dependencies in MECOM-rearranged (r) AML: UCSD-AML1 cell line (AID 2202235); settings: UCSD-AML1 AML cells viability, CellTiter-Glo, 48 h; series mostly up to 46 µM; further: nearly all actives have a fitted effect of over 40% in size; further: potency means the concentration at half of the fitted maximal effect
Outline: as §2

[6] = BET inhibitor-based combinations targeting novel dependencies in MECOM-rearranged (r) AML: AML-194 cell line (AID 2202237; further: nearly all actives have a fitted effect of over 40% in size; further: potency means the concentration at half of the fitted maximal effect); settings: AML-194 (MECOM-r AML) viability, CellTiter-Glo, 48 h; series mostly up to 46 µM
Outline: as §1

[7] = BET inhibitor-based combinations targeting novel dependencies in MECOM-rearranged (r) AML: MV-4-11 cell line (AID 2202233); settings: MV-4-11 AML viability, CellTiter-Glo luminescence, 48 h; series mostly up to 46 µM; further: potency means the concentration at half of the fitted maximal effect; nearly all actives have a fitted effect of over 45% in size
Outline: as §2

[8] = BET inhibitor-based combinations targeting novel dependencies in MECOM-rearranged (r) AML: AML-191 cell line (AID 2202236; further: potency means the concentration at half of the fitted maximal effect; nearly all actives have a fitted effect of over 35% in size); settings: AML-191 viability, CellTiter-Glo luminescence, 48 h; series mostly up to 46 µM
Outline: as §1

[9] = biological target: Aldehyde dehydrogenase, mitochondrial (Homo sapiens) (UniProt P05091); test: qHTS for Inhibitors of the Aldehyde Dehydrogenase Family (ALDH2) Validation screens (AID 2061302; active means well fitted inhibition curve with a large enough effect; title and protocol of this record describe different tests;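 further: plate controls were DMSO vehicle for no effect and maximal DPI positive control response for full effect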); settings: ALDH inhibition qHTS; series mostly up to 42.6 µM
[10] = biological target: Cellular tumor antigen p53 (Homo sapiens) (UniProt P04637); test: Primary qHTS for small molecule compounds that upregulate eGFP-tagged delta133p53alpha (in C-terminal) cells. (AID 2060324); settings: NCI-H358 delta133p53alpha-eGFP (C-terminal tag), GFP fluorescence imaging, 24 h; series mostly up to 57.5 µM; further: potency means the concentration at half of the fitted maximal effect
Outline: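 Read-out: gated-cell GFP peak intensity (laser scanning cytometer), plate-normalized with DMSO as 0% activity, after 24 h compound exposure at 37C. Cells were C-terminal eGFP-tagged delta133p53alpha NCI-H358, doxycycline-induced (100 ng/ml, 24 h) before plating.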

[11] = biological target: Retinaldehyde dehydrogenase 3 (Homo sapiens) (UniProt P47895); test: qHTS for Inhibitors of the Aldehyde Dehydrogenase Family (ALDH1A3) Validation screen (AID 2061312); settings: ALDH1A3 enzyme inhibition qHTS validation, fluorescence; series mostly up to 42.4 µM; further: on the % scale 0 is the no-effect control and ±100 the full control effect; nearly all actives have a fitted effect of over 45% in size

Sequence of Cellular tumor antigen p53 (Homo sapiens) (P04637 whole entry, looked up): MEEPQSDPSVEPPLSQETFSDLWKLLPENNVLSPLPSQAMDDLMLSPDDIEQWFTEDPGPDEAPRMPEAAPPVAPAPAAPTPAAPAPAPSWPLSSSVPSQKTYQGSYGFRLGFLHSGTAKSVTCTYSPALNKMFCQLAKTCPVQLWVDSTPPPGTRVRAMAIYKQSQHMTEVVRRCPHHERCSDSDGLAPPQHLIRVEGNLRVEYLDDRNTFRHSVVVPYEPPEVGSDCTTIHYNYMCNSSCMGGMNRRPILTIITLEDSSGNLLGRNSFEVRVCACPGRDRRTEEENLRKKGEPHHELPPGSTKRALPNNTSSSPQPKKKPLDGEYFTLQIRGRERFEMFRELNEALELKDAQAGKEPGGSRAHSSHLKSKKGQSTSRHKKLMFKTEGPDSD

In the case of `C[C@@H]1CC[C@H]2[C@@H](C)C(=O)O[C@@H]3O[C@@]4(C)CC[C@@H]1[C@]32OO4`, the activation [1] is reported as 0%, the viability [2] is reported as 93.5% and the Potency [3] is reported as 1.18 µM (active). For the same compound, the Potency [4] was 14.8 µM (active), the Potency [5] was “inactive” and the Potency [6] was “inactive”.
For `Fc1ccc(C(OCCN2CCN(CCCc3ccccc3)CC2)c2ccc(F)cc2)cc1`, the activation [1] was 0.57% and -55.2%, the Potency [2] was 23.5 µM (active) and the Potency [3] was 29.5 µM (active). The Potency [7] was 10.5 µM (active), the Potency [5] was 26.3 µM (active) and the Potency [8] was 18.6 µM (active). The Potency [6] was 23.5 µM (active).
For `Cc1ncsc1CCCl`, the Potency [9] was “inactive”.
With `Clc1cc(I)cc(Cl)c1NC1=NCCN1` the Potency [10] was “inactive”, the Potency [9] was “inactive” and the Potency [11] was “inactive”.
In the case of `O=C1/C(=C/c2ccccc2)C[C@@]2(O)[C@H]3Cc4ccc(O)c5c4[C@@]2(CCN3CC2CC2)[C@H]1O5`, the Potency [10] is reported as 21.3 µM (active), the Potency [9] is reported as “inactive” and the Potency [11] is reported as “inactive”.
